Each molecule was assayed against Chromo domain-containing protein 1 (Saccharomyces cerevisiae (strain ATCC 204508 / S288c) (Baker's yeast)) (UniProt P32657) (assay: ScCHD-1 Enzyme Inhibition Assay). Conditions: 30 µM.
Chromo domain-containing protein 1 (Saccharomyces cerevisiae (strain ATCC 204508 / S288c) (Baker's yeast)), sequence (P32657 whole entry, the tested form may be a part): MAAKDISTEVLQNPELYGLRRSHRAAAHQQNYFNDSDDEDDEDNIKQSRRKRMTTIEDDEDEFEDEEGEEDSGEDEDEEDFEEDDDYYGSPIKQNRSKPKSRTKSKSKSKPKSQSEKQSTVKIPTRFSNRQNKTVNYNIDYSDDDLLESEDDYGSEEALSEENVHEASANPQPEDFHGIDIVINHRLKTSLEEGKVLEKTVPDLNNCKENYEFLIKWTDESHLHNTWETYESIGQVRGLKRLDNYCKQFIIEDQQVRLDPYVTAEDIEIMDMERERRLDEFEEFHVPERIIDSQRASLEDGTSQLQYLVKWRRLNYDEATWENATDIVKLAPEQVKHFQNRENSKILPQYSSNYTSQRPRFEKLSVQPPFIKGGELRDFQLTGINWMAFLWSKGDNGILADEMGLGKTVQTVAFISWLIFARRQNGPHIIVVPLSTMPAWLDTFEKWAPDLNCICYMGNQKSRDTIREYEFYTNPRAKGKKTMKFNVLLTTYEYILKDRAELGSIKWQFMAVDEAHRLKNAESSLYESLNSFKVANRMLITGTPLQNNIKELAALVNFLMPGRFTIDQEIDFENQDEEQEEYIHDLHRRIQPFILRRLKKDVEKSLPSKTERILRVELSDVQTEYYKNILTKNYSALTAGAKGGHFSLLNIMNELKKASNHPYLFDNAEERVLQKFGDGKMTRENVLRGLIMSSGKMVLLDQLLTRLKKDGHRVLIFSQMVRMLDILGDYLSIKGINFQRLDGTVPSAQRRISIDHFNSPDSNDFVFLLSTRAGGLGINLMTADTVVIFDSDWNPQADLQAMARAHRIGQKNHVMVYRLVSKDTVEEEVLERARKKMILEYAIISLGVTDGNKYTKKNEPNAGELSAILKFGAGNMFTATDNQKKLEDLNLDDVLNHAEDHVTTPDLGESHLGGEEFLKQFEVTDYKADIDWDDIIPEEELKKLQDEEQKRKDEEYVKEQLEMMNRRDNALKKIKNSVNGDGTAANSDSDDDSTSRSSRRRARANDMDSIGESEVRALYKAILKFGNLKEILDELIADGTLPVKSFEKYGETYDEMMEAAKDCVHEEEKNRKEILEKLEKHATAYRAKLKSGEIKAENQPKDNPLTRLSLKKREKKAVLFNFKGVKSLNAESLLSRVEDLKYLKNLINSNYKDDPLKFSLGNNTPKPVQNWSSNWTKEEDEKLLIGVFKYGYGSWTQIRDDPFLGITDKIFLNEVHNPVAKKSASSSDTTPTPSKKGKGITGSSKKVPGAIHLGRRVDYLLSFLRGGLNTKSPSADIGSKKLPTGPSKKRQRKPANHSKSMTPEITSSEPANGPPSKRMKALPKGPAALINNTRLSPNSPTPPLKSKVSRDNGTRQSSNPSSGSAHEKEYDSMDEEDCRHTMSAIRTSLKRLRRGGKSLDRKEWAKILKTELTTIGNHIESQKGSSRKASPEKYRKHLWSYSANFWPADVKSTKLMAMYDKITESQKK
Format: functional
Set-up: scale not given: in the data most compounds retested in dose-response had high values
COc1ccccc1CN1CCC2(CC1)CC(Oc1ccccn1)CO2 (stereo not given) was tested, and the Percent Effect was -13.9%. Molecule CC(C)Nc1nc(N2CCOCC2)nc2c1CN(CC(=O)N(C)C)CC2 has a Percent Effect of -5.05%. With c1ccc(CCN2CCN(c3ccc4nncn4n3)CC2)nc1 the Percent Effect was -0.331%. COc1cccc(CCNC(=O)CN2CCN(C)CC2C)c1 (stereo not given) showed a Percent Effect of -5.6%. CC(=O)N1CCC(Oc2ccc(C#N)cn2)CC1 was tested, and the Percent Effect was -5.65%. COc1cccc(CCC(=O)N2CCCCC2Cn2cccn2)c1 (stereo not given) showed a Percent Effect of -13.2%. Cc1scc(C(=O)N2CCC3(CC(=O)NC3=O)C2)c1-c1ccccc1 (stereo not given) showed a Percent Effect of -5.21%. With CCc1csc(C2CCCN(C(=O)c3ccc(OC)nn3)C2)n1 (stereo not given) the Percent Effect was -7.71%. For CN(C)S(=O)(=O)c1ccc(CN2CCCC2c2ccccc2)o1 (stereo not given), the Percent Effect was -6.96%. In the case of Clc1cc(CN2CCCC2Cn2cncn2)c2ncccc2c1 (stereo not given), the Percent Effect is reported as -2.39%. C=C(C)CN(Cc1cccc(O)c1)C1CCC(O)CC1 (stereo not given) was tested, and the Percent Effect was -4.17%. CCn1c(N)nc2cc(C(=O)NCc3ccccc3Cl)cnc21 gave a Percent Effect of -4.29%. CCOCC1CN(S(C)(=O)=O)Cc2cnn(C)c21 (stereo not given) was tested, and the Percent Effect was -7.93%. Work on c1ccc(OC[C@]23COC[C@H]2CN(c2ncccn2)C3)nc1 yielded a Percent Effect of -8.1%. CCCC(=O)NCc1cc(Br)c(OC)c(OC)c1 showed a Percent Effect of -8.52%. CCc1csc(C2CCCN(C(=O)c3ccnc(N(C)C)c3)C2)n1 (stereo not given) showed a Percent Effect of -4.33%. With Cc1ccsc1-c1nnc(C2CCN(Cc3ccc(F)cc3)CC2)o1 the Percent Effect was -15.5%. CC(NC(N)=O)C(=O)N(C)CCCc1cc(-c2ccccc2)no1 (stereo not given) gave a Percent Effect of 0.208%. In the case of Cc1cccc(C(=O)NCCCN2CCN(c3ccccc3)CC2)c1, the Percent Effect is reported as -9.93%. With CC1CCCCN1CCNC(=O)c1ccn(-c2ccc(F)cc2)n1 (stereo not given) the Percent Effect was -19.6%. Molecule Cc1noc(C)c1CN1CC2(CCN(C(=O)c3cscn3)CC2)CC1=O has a Percent Effect of -2.57%. O=C(NCc1ccccn1)NC1CCOc2ccccc21 (stereo not given) was tested, and the Percent Effect was -5.33%. With COc1ccc(CN2C[C@@H](OCc3ccccn3)[C@H]3COC[C@H]32)cc1 the Percent Effect was 2.02%. Work on Cc1cnn(CC2CCCN2Cc2nc3ccccc3nc2C)c1 (stereo not given) yielded a Percent Effect of -12.8%. Cn1cc(C2CCCN2CCCc2nc(-c3cccs3)no2)cn1 (stereo not given) showed a Percent Effect of 0.396%. Molecule O=C(Nc1cccc(OCc2ccc(F)cc2)c1)C1COCCO1 (stereo not given) has a Percent Effect of -0.73%. O=C(C1CCCc2[nH]ncc21)N1CCCCCC1 (stereo not given) showed a Percent Effect of -3.22%. For CN(C)S(=O)(=O)N1CCC(Oc2ccc(C#N)cn2)CC1, the Percent Effect was -8.98%. For O=C(c1cccc2cccnc12)N1CCCN(c2cccnn2)CC1, the Percent Effect was -27.3%. CC(NC(=O)NCc1cccnc1N1CCCCC1)c1nccs1 (stereo not given) was tested, and the Percent Effect was -7.32%. With CCS(=O)(=O)c1ccccc1N1CCC(NC(=O)NC2CCCC2)CC1 the Percent Effect was -1.94%. For Cc1nc(CN2CCN(CC(=O)Nc3c(C)cccc3C)CC2)no1, the Percent Effect was -17.5%. For Fc1ccc2c(c1)C(NCc1nnc3n1CCCCC3)CCCO2 (stereo not given), the Percent Effect was -12.5%. With Cc1cc(N2CCN(Cc3ccc(-c4cc[nH]n4)o3)CC2)cc(C)n1 the Percent Effect was -5.59%. Molecule COc1cc(C)nc(N2CCN(C(=O)CCc3cscn3)CC2)n1 has a Percent Effect of -3.75%. O=C(NCC1CC1)[C@H]1CC[C@@H]2[C@@H](CCN2Cc2ccoc2)O1 showed a Percent Effect of -12.2%. In the case of Cc1noc(C)c1C(=O)N(C)Cc1nc(-c2ccccn2)no1, the Percent Effect is reported as -3.45%. With CNc1nc(CNC(=O)Nc2ccccc2-c2noc(C)n2)cs1 the Percent Effect was -4.83%. In the case of Cc1nnc2n1CCN(C(=O)c1cc(Cl)c[nH]1)C2, the Percent Effect is reported as 3.54%. With CCn1cc2c(n1)CN(CC1CC1)CC2COCC1CC1 (stereo not given) the Percent Effect was -4.66%.

— ChEMBL document CHEMBL3988442, “University of Dundee, Small-Polar-MMV Screening Library” (2021)
